Assay outcomes (PubChem BioAssay)
An excerpt weighted towards active compounds, which were near 21% of everything screened.
Pf growth 48h = inhibits P. falciparum growth in the first generation, 48 h | Potency, µM (highest dose often 28.7 µM), most hits filed as inhibitors | P. falciparum luciferase growth in erythrocytes, 48 h | actives 5.9% (n = 310,000)
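Growth was read as firefly luciferase luminescence after a 48 h, 37 C, 5% CO2 exposure of compounds to reporter-bearing P. falciparum cultures (0.1% parasitemia, 2% hematocrit final) in Albumax-supplemented RPMI 1640.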
Sm TGR block = blocks Schistosoma mansoni thioredoxin glutathione reductase. Q962Y6. purified TGR, DTNB reduction, TNB absorbance 405 nm. Potency, µM (top dose mostly 114 µM), actives largely listed as inhibitors. actives 3% (n = 360,000). AID 485364; note: nearly all actives have a fitted effect of over 60% in size
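Kinetic colorimetric format: TGR-catalysed, NADPH-driven DTNB reduction monitored via TNB absorbance. Enzyme dispensed at 20 nM; compound exposure 15 min at room temperature before reaction start.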
Shiga toxin inh = Shiga toxin inhibition. Vero cells, Shiga toxin protein synthesis inhibition reporter. actives 9.2% (n = 290,000). inhibition, % at 38.7 µM; in the data active = inhibition mostly above about 28%, no sharp cut-off; inactive = mostly below about 43%
CHX counter = counter-screen hit for Shiga toxin inhibitors, cycloheximide; AID 2314; max response, %; actives 12% (n = 300,000); cell reporter, cycloheximide protein synthesis inhibition counterscreen; in the data active = max response mostly above about 13%, no sharp cut-off; inactive = mostly below about 14%; note: read at 38.3 µM for the half of the compounds with a filed dose
NS1 inh = blocks influenza NS1 protein function | Potency, µM (doses to about 46.1 µM) | actives 0.4% (n = 270,000); calls by dose curve; note: actives are rising curves; nearly all actives have a fitted effect of over 50% in size
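S. cerevisiae expressing influenza A NS1, grown in glucose, washed, then diluted 1:100 into pH 6.0 -URA galactose medium with 23 nl compound. Growth recovery read as OD600; NS1-free strain serves as control.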
Pf growth 96h = P. falciparum growth inhibition at 96 hours; P. falciparum luciferase reporter growth, 96 h; Potency, µM (series often up to 28.7 µM), hits mostly inhibitors; actives 6.9% (n = 320,000); AID 504834
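Infected RBCs, 2% Hct / 0.05% parasitemia final; luciferase-reporter P. falciparum; cpd 96 h, 37 C, 5% CO2; luciferase detection reagent; luminescence.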
Numbers stand for hits; [ ] = dose if it differs, or a comment. Unless noted, calls come from the whole dose curve; as a rule, active = well fitted curve in the direction sought with a large enough effect; inconclusive = small, poorly fitted or top-dose-only effect, or another doubt; inactive = no such curve, though single readings can be large; an effect the other way counts as inactive or inconclusive.

Results for CCOc1ccc2ncc(S(=O)(=O)c3ccccc3)c(N3CCN(c4ccc(OC)cc4)CC3)c2c1 ?
Pf growth 48h: 8.3µM; Sm TGR block: inactive; Shiga toxin inh: inactive; CHX counter: inactive; NS1 inh: inactive; Pf growth 96h: 2.9µM

Results for O=c1cccccc1NN=C1CCCCCC1 ?
Pf growth 48h: inactive; Sm TGR block: inactive; Shiga toxin inh: 82.3; CHX counter: 23.3; NS1 inh: inactive; Pf growth 96h: inactive

What do the screens show for `C=C(C)CSc1nc2ncccc2[nH]1`?
Pf growth 48h: inactive; Sm TGR block: inactive; Shiga toxin inh: inactive; CHX counter: inactive; NS1 inh: inactive; Pf growth 96h: inactive

Results for COC(=O)c1cn(CCOc2ccccc2OC)c2ccccc12 ?
Pf growth 48h: inactive; Sm TGR block: inactive; Shiga toxin inh: inactive; CHX counter: inactive; NS1 inh: inactive; Pf growth 96h: inactive

What do the screens show for `COC(=O)CSc1nc2ccc(C)cc2[nH]1`?
Pf growth 48h: inactive; Sm TGR block: inactive; Shiga toxin inh: inactive; CHX counter: inactive; NS1 inh: inactive; Pf growth 96h: inactive

Results for Cc1ccc(C(C)C)cc1OCC(=O)NNC(=O)Nc1ccccc1 ?
Pf growth 48h: inactive; Sm TGR block: inactive; Shiga toxin inh: inactive; CHX counter: inactive; NS1 inh: inactive; Pf growth 96h: inactive

How did O=C1/C(=C\c2ccc(Br)o2)SC(=Nc2ccccc2)N1c1ccccc1 do in these assays?
Pf growth 48h: inconclusive; Sm TGR block: inconclusive; Shiga toxin inh: inactive; CHX counter: inactive; NS1 inh: inactive; Pf growth 96h: 9.28µM

What do the screens show for `COc1cccc(NC(=O)COc2ccc3c(c2)CCC3)c1`?
Pf growth 48h: inactive; Sm TGR block: inactive; Shiga toxin inh: 38; CHX counter: 23; Pf growth 96h: inactive

How did CC1(C)CC(=O)c2c(O)cc(OCc3ccc([N+](=O)[O-])cc3)cc2O1 do in these assays?
Pf growth 48h: inactive; Sm TGR block: inactive; Shiga toxin inh: inactive; CHX counter: inactive; NS1 inh: inconclusive; Pf growth 96h: inactive

Results for CCOC(=O)c1ccc(NC(=O)N2CCN(C(=O)C3CCCO3)CC2)cc1 (configuration not stated) ?
Pf growth 48h: inactive; Sm TGR block: inactive; Shiga toxin inh: inactive; CHX counter: inactive; NS1 inh: inactive; Pf growth 96h: inconclusive

How did c1ccc2nc(N3CCOCC3)cnc2c1 do in these assays?
Sm TGR block: inactive; Shiga toxin inh: inactive; CHX counter: 17.1; NS1 inh: inactive; Pf growth 96h: inconclusive

What do the screens show for `CC1(C)CC(/C=C/c2ccccc2)=Nc2ccccc2N1`?
Pf growth 48h: inconclusive; Sm TGR block: inactive; Shiga toxin inh: 83; CHX counter: 52; NS1 inh: inactive; Pf growth 96h: inconclusive

What do the screens show for `c1ccc(Nc2nc3ccccc3o2)cc1`?
Sm TGR block: inactive; Shiga toxin inh: 119.3; CHX counter: 33.2; NS1 inh: inactive; Pf growth 96h: inactive

Results for OC(COc1ccccc1)CN1CCN(C(c2ccccc2)c2ccccc2)CC1 (configuration not stated) ?
Pf growth 48h: inconclusive; Sm TGR block: inactive; Shiga toxin inh: inactive; CHX counter: inactive; NS1 inh: inactive; Pf growth 96h: inactive

What do the screens show for `O=C1OC(Nc2ccc3ncccc3c2)c2ccccc21` (configuration not stated)?
Pf growth 48h: inactive; Sm TGR block: inactive; Shiga toxin inh: 54; CHX counter: 27; NS1 inh: inactive; Pf growth 96h: inactive

Results for CCOC(=O)c1c(C)[nH]c(C)c1S(=O)(=O)N1CCC(C(=O)Nc2cc(Cl)ccc2OC)CC1 ?
Sm TGR block: inactive

What do the screens show for `CCOc1ccc(S(=O)(=O)N2CCC(C(=O)OCc3cccc(OC)c3OC)CC2)cc1`?
Pf growth 48h: 9.3µM; Sm TGR block: inactive; Pf growth 96h: inconclusive

How did CCCc1cc(C(=O)Nc2ccc(C(C)=O)cc2)no1 do in these assays?
Pf growth 48h: inactive; Sm TGR block: inactive; Shiga toxin inh: 82; CHX counter: 42; NS1 inh: inconclusive; Pf growth 96h: inconclusive

How did COc1ccc(-c2cc(C(=O)Nc3ccccc3N3CCOCC3)c3ccccc3n2)cc1OC do in these assays?
Pf growth 48h: inconclusive; Sm TGR block: inactive; Shiga toxin inh: inactive; CHX counter: inactive; Pf growth 96h: inconclusive

How did O=C(c1cc[n+]([O-])cc1)N1CCc2c([nH]c3ccccc23)C1c1ccccc1Cl (configuration not stated) do in these assays?
Pf growth 48h: inconclusive; Sm TGR block: inactive; Shiga toxin inh: inactive; CHX counter: inactive; NS1 inh: inactive; Pf growth 96h: inactive

How did CC1=C(c2ccc(C(C)C)cc2)S(=O)(=O)N=C1N1CCC(C(=O)NCc2ccc(C)o2)CC1 do in these assays?
Sm TGR block: inactive
